From ChEMBL document CHEMBL1201862, “PubChem BioAssay data set” (2004)
Out of some 57,000 sequences screened, about 4,900 (8.6%) were called active. No stated cut-off is given here; in the data, active = GI50 up to about 1.1 µM and inactive = higher. Many of the other results were omitted from the sample, so actives are more common in it than they were. Entries with a potency or affinity are not part of this list.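 Cultured in 96-well plates, cells were exposed to test compound for 48 hours across five concentrations. Here, GI50 denotes the concentration required for 50% inhibition of growth.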

The substances below were run on MOLT-4 (assay: NCI tumour cell line growth inhibition, 48 h).
“[Bis(aminomethyl)tetramethylenesilane]tetrachloropaltinum(IV), CHEMBL2146189” showed a GI50 of 824 nM.
In the case of “[Bis(aminomethyl)ethylmethylsilane]tetrachloroplatinum(IV), CHEMBL2146192”, the GI50 was 531 nM.
“[Bis(aminomethyl)dimethylsilane]tetrachloroplatinum(IV), CHEMBL2146190” showed a GI50 of 1680 nM.
Work on “cis-Bis[[(trimethylsilyl)methyl]amino]tetrachloroplatinum(IV), CHEMBL2146191” yielded a GI50 of 2000 nM.
With CISPLATIN, CHEMBL11359 the GI50 was 1430 nM.
In the case of “[Bis(aminomethyl)tetramethylenesilane]dichloropaltinum(II), CHEMBL2146205”, the GI50 was 2090 nM.
“[Bis(aminomethyl)dimethylsilane]dichloroplatinum (II), CHEMBL2146201” was tested, and the GI50 was 5000 nM.
“[Bis(aminomethyl)diethylsilane]tetrachloroplatinum(IV), CHEMBL2146203” showed a GI50 of 561 nM.
With “mu-(1,7-nanodiamine-N,N')bis-(cis-aminedichloroplatimum (II)), CHEMBL2146215” the GI50 was 592 nM.
“[Bis(aminomethyl)pentamethylenesilane]dichloropaltinum(II), CHEMBL2146202” showed a GI50 of 325 nM.
“[Bis(aminomethyl)pentamethylenesilane]tetrachloropaltinum(IV), CHEMBL2146204” gave a GI50 of 505 nM.
